A selection: hits, their analogues and other compounds. The true share with any hit is near 11%.
HP1b chromo inh: HP1-beta chromodomain-methylated histone interaction inhibition | P83916 | AlphaScreen HP1-beta / biotin-H3K9me3 peptide binding | 0.56% of 390,000 active | AID 540317 | Potency, µM (doses to about 114 µM), inactives show at the top dose activity change, negative = inhibition, usual class: inhibitors; further: nearly all actives have a fitted effect of over 70% in size
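HP1-beta protein (50 nM final) preincubated 30 min at room temperature with biotinylated H3(1-18)K9me3 peptide (50 nM) in PBS pH 7.4, 0.01% Tween-20, then compound added for 30 min. AlphaScreen streptavidin donor/nickel chelate acceptor beads (10 ug/mL final), 30 min dark, luminescence read.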
G9a block: inhibitors of human histone lysine methyltransferase G9a; G9a H3K9 monomethylation, AlphaScreen, 2 h; Potency, µM (doses to about 102 µM), for inactives: at the top dose activity, negative = inhibition, actives largely listed as inhibitors; 8.8% of 350,000 active; further: on the % scale 0 is the no-effect control and ±100 the full control effect; nearly all actives have a fitted effect of over 75% in size
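Methyltransferase reactions run at room temperature for 2 h (20 nM enzyme, 500 nM biotin-H3K9 peptide, 20 uM SAM) after a 15 min compound preincubation; product detected by AlphaScreen beads and anti-H3K9me1 antibody.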
L3MBTL1 inh: L3MBTL1 (human) inhibition. 0.66% of 230,000 active. AID 485360. AlphaScreen L3MBTL1–H3K9me1 peptide binding. Potency, µM (highest dose often 57.1 µM), inactives show at the highest dose activity, negative = inhibition, most hits filed as inhibitors; further: on the % scale 0 is the no-effect control and ±100 the full control effect; nearly all actives have a fitted effect of over 60% in size
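AlphaScreen assay: L3MBTL1 (50 nM final) was preincubated 30 min at room temperature with biotinylated H3(1-15)K9me1 peptide (75 nM final), then 30 min with library compounds; streptavidin donor and nickel chelate acceptor beads (10 ug/mL final) added, 30 min dark.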
BAZ2B block: inhibitors of human BAZ2B bromodomain; Q9UIF8; AlphaScreen BAZ2B-H3K14Ac peptide displacement; Potency, µM (top dose mostly 114 µM), for the others: at the top dose activity change, negative = inhibition, actives largely listed as inhibitors; 4.4% of 360,000 active; further: on the % scale 0 is the no-effect control and ±100 the full control effect; nearly all actives have a fitted effect of over 60% in size
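AlphaScreen luminescence quantifies BAZ2B engagement of H3K14Ac peptide; the protein and biotinylated peptide are both at 50 nM final, buffer PBS pH 7.4 with 0.01% Tween-20, all steps at room temperature.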
JMJD2A Tudor inh: inhibitors of human JMJD2A Tudor domain. Potency, µM (series often up to 114 µM), for the others: at the top dose activity change, negative = inhibition, actives largely listed as inhibitors. 4.4% of 390,000 active. AID 504339. AlphaScreen JMJD2A-Tudor / H3K4me3 peptide binding; further: on the % scale 0 is the no-effect control and ±100 the full control effect; nearly all actives have a fitted effect of over 50% in size
Active calls of the source: *; u = inconclusive; x = not tested or not shown; ! = not active in a repeat; [ ] = remark or other dose. The call rests on the fitted dose curve; in most records, active means well fitted inhibition curve with a large enough effect; inconclusive means small, poorly fitted or top-dose-only effect; inactive means no such curve, though single readings can be large or run the other way. Potency means the concentration at half of the fitted maximal effect.

SMILES	HP1b chromo inh	G9a block	L3MBTL1 inh	BAZ2B block	JMJD2A Tudor inh
COc1cc(-c2nnc(SCC(=O)Nc3cccc(C#N)c3)o2)cc(OC)c1OC	35%	u	x	-2%	-11%
O=C(NCc1ccco1)c1ccc(COc2cccc3ccccc23)cc1	12%	-7%	-5%	2%	-8%
O=[N+]([O-])c1ccccc1/C=N/n1c(-c2cccnc2)n[nH]c1=S	9%	2.5µM*	9%	-27%	2.2µM*
Cc1cc(C)c2c(N)c(C(=O)NC3CCCC3)sc2n1	44%	35µM*	39%	-2%	-8%
COC(=O)C1=C(C)OC(N)=C(C#N)C1c1ccccc1 (stereo unspecified)	62%	-5%[2.33 µM]	x	1%	-8%[57.1 µM]
COc1ccc(OC)c(C(O)c2coc3ccc(O)c(CN4CCOCC4)c23)c1 (stereo unspecified)	5%	8%[59 µM]	-3%	-23%	89µM*
CC1(C)NC(=O)N(c2ccc([N+](=O)[O-])c(C(F)(F)F)c2)C1=O	13%	14%[59 µM]	8%	11%	-16%
CCc1ccccc1-n1c2c(cc(-c3nc(-c4ccc(Cl)cc4)cs3)c1=O)C(=O)CC(C)(C)C2	37%	u	x	10%	11%
CCn1ncc(/C=C2/SC(=S)NC2=O)c1C	21%	50µM*	-2%	-33%	-8%
Cc1ccc(Nc2c3c(nc4nncn24)CCC3)c(C)c1	25%	4%[59 µM]	x	6%	-14%
O=C(Nc1nnc(-c2ccncc2)o1)c1ccc2ccccc2c1	38%	6%	x	79µM*	-22%
COc1ccc(NC(=O)c2c(C)oc3ccc(O)c(CN4CCOCC4)c23)cc1	29%	-4%[59 µM]	x	-11%	-13%
O=C1OC(c2ccccc2)(c2ccccc2)N2CCN(C(=O)NCc3ccc(F)cc3)CC12 (stereo unspecified)	x	x	x	x	-15%
O=C(c1ccco1)c1coc2c1cc(O)c1ccccc12	-2%	40µM*	-11%	-21%	u
O=C(CN1CCOCC1)Nc1nc2ccc(Br)cc2s1	38%	50µM*	x	-5%	1%
COc1cc(OC)cc(-c2nnc3n2N=C(c2cc(OC)ccc2OC)CS3)c1	x	x	x	x	-29%
CCCc1c(C(=O)NNc2cccc(Cl)c2)cnn1-c1ccccc1	9%	35µM*	-4%	-39%	u
CC(C)c1ccc(Nc2nc(CC(=O)O)cs2)cc1	-13%	40µM*	x	-29%	-32%
COc1ccc(CN2C(=O)c3cccnc3C2=O)cc1S(=O)(=O)NCc1ccccc1	20%	x	x	u	-20%
Cc1cccc(C)c1NC(=O)c1oc2c(c1C)-c1nn(Cc3ccccc3)cc1CC2	2%	-7%[59 µM]	x	-11%	-8%
Nc1nnnn1/N=C/c1cc(Cl)ccc1O	59%	15%	x	1%	-3%
O=C(O)c1cccc(NC(=S)NC(NC(=O)c2ccccc2[N+](=O)[O-])C(Cl)(Cl)Cl)c1 (stereo unspecified)	39%	u	x	4%	-7%
COc1cccc(NC(=O)CCC2CCN(C(=O)c3scnc3C)CC2)c1	18%	27%	x	-6%	-12%
Cc1nc2nc(SCC(=O)O)nn2c(C)c1Cc1c(F)cccc1Cl	46%	11µM*	x	2%	-12%
COCCN=C1NN=C(c2ccc(C)c([N+](=O)[O-])c2)CS1	12%	10µM*	-6%	-29%	u
SMILES	HP1b chromo inh	G9a block	L3MBTL1 inh	BAZ2B block	JMJD2A Tudor inh
Cc1ccc2c(CC(=O)NCCc3ccc(S(N)(=O)=O)cc3)coc2c1	16%	26%[12.7 µM]	x	-12%	45µM*
CC1=NS(=O)(=O)c2cc(Cl)ccc2N1	25%	2.8µM*!	0%	5%	-6%
CC1=CC(C)C2(COC(c3ccc[n+](C)c3)OC2)C(C)C1 (stereo unspecified)	-5%	u	57%	-36%	22µM*
Cc1cccc(CNC(=O)c2ccc(NC(=O)C3=CSCCO3)cc2)c1	8%	-9%[59 µM]	x	-17%	20µM*
S=C(Nc1ccc(Cl)cc1)c1nc2ccccc2s1	u	u	-22%	u	u
CCCC(C)c1nnc(NC(=O)C2CC(=O)N(CCc3ccc(F)cc3)C2)s1 (stereo unspecified)	u	7.9µM*	x	-18%	u
